The list is not random: actives were taken first. Their share in the collection is about 2.3%.
CHRM1 agonist = human M1 muscarinic receptor agonists, primary screen, Fluo-8 calcium fluorescence, CHO-K1 cells, HTS | AID 588814, 2011 | Muscarinic acetylcholine receptor M1 (Homo sapiens), P11229 | activation, % at 3 µM | 360,000 tested, 0.33% active | CHO-K1 hM1, agonist mode; 0% DMSO, 100% acetylcholine EC100;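 active means activation above the run's mean compound activation plus 3 SD, cut at about 16% in these data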;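 further: peak over basal fluorescence ratio within a 140 s kinetic read after compound addition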
Target sequence (P11229 whole entry, looked up): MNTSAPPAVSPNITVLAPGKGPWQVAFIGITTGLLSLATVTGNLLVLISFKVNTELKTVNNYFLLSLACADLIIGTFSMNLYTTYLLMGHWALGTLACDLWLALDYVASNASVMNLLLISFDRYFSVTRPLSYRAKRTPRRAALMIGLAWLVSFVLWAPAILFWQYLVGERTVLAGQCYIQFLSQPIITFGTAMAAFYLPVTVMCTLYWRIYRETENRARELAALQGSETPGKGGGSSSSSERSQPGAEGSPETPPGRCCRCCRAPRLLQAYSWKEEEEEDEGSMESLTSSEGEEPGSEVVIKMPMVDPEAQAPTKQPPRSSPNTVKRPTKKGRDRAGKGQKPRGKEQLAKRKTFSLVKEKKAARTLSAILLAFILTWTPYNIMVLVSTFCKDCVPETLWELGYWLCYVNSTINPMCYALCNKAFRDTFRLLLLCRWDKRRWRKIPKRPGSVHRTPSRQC
CHO-K1 Ca PAM = nonselective calcium activators in parental CHO-K1 cells, primary screen, counter-screen for M1 PAM project, cell-based, Fluo-8 calcium fluorescence, full deck, 1536-well. 360,000 tested, 0.02% active. ATP EC20; 0% at ATP EC20, 100% at ATP max. activation, % at 3 µM;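 active means activation above the run cutoff, the mean activation of all test compounds plus 3 SD, cut at about 40% in these data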;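 further: peak over basal fluorescence ratio in a 140 s read after ATP addition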
M1 antag = human M1 muscarinic receptor antagonists, primary screen, CHO-K1 cells, Fluo-8 calcium fluorescence, 1536-well. Muscarinic acetylcholine receptor M1 (Homo sapiens), P11229. CHO-K1 hM1, ACh EC80 antagonist. inhibition, % at 3 µM. 360,000 tested, 1.3% active. AID 588852, 2011;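 active means percent inhibition above its own plate's cutoff, namely the mean of that plate's compound wells plus 3 SD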;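 further: peak over basal fluorescence ratio during 140 s after agonist addition; 0% = ACh EC80 plus DMSO and 100% = DMSO alone without agonist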
CHO-K1 Ca antag = counter-screen for M1 antagonists: effect in parental CHO-K1 cells; 360,000 tested, 0.6% active; inhibition, % at 3 µM; ATP-induced calcium, Fluo-8 fluorescence;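 active means inhibition above a per-plate cutoff, the plate's mean sample inhibition plus 3 SD, cut at about 24% in these data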;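 further: 0% = DMSO plus EC80 ATP and 100% = DMSO alone without ATP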
CHO-K1 Ca ag = counter-screen for M1 agonists: effect in parental CHO-K1 cells; Fluo-8 calcium fluorescence; scaled to maximal ATP response, vehicle zero; activation, % at 3 µM; 360,000 tested, 0.48% active; AID 602248, 2012; in the data active means activation above about 15%;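 further: untransfected CHO-K1 host cells lacking M1 receptor as counterscreen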
CHRM1 PAM = human M1 muscarinic receptor positive allosteric modulators, primary screen, CHO-K1 cells, Fluo-8 calcium fluorescence, 1536-well. AID 588819, 2011. activation, % at 3 µM. CHO-K1 hM1, ACh EC20; 0% = ACh EC20, 100% = maximal ACh. 360,000 tested, 0.088% active. Muscarinic acetylcholine receptor M1 (Homo sapiens), P11229; in the data active means activation above about 19%, passing the limit was not always enough
* = called active by the depositor.

How did COc1cccc(-c2ccc(NC(=O)C3CCCN(Cc4cccc(C)n4)C3)cc2)c1 (stereo not drawn) do in these assays?
CHRM1 agonist: -5; CHO-K1 Ca PAM: 9; M1 antag: 53*; CHO-K1 Ca antag: -2; CHO-K1 Ca ag: 3; CHRM1 PAM: -28

Results for CC(C)Oc1ccc(C(CCNCc2ccc(O)cc2)c2ccccc2)cc1 (stereo not drawn) ?
CHRM1 agonist: -4; CHO-K1 Ca PAM: 2; M1 antag: 11; CHO-K1 Ca antag: 15; CHO-K1 Ca ag: 21*; CHRM1 PAM: -10

What do the screens show for `OC12CCCCC1C(c1ccc3c(c1)OCO3)N(Cc1cccc(F)c1)CC2` (stereo not drawn)?
CHRM1 agonist: -2; CHO-K1 Ca PAM: 21; M1 antag: -8; CHO-K1 Ca antag: -6; CHO-K1 Ca ag: 1; CHRM1 PAM: 8

What do the screens show for `O=S(=O)(Nc1ccc(Cc2ccncc2)cc1)c1ccc(Cl)c(Cl)c1`?
CHRM1 agonist: -5; CHO-K1 Ca PAM: 16; M1 antag: 52*; CHO-K1 Ca antag: -8; CHO-K1 Ca ag: 8; CHRM1 PAM: -20

How did CN1CCN(CC#CCC(O)(c2ccccc2)c2ccccc2)CC1 do in these assays?
CHRM1 agonist: -6; CHO-K1 Ca PAM: 22; M1 antag: -2; CHO-K1 Ca antag: 0; CHO-K1 Ca ag: 11; CHRM1 PAM: 4

How did CC(OC(=O)Cn1[nH]c(=O)c2ccccc2c1=O)C(=O)c1ccccc1 (stereo not drawn) do in these assays?
CHRM1 agonist: 6; CHO-K1 Ca PAM: -30; M1 antag: -7; CHO-K1 Ca antag: 24*; CHO-K1 Ca ag: 1; CHRM1 PAM: 20

What do the screens show for `CCN(CC)S(=O)(=O)c1ccc(Oc2ccccc2)c(N)c1`?
CHRM1 agonist: -1; CHO-K1 Ca PAM: 9; M1 antag: -2; CHO-K1 Ca antag: -9; CHO-K1 Ca ag: 5; CHRM1 PAM: 8

How did CC(C)CN1CCC(=O)N(CCOc2ccccc2)CC1 do in these assays?
CHRM1 agonist: 2; CHO-K1 Ca PAM: -17; M1 antag: 15; CHO-K1 Ca antag: 5; CHO-K1 Ca ag: 0; CHRM1 PAM: -3

What do the screens show for `COc1ccc(C(=O)Nc2ccccc2C(=O)NCc2ccco2)cc1OC`?
CHRM1 agonist: 1; CHO-K1 Ca PAM: 16; M1 antag: 20*; CHO-K1 Ca antag: 3; CHO-K1 Ca ag: 4; CHRM1 PAM: -12

Results for COCCCNC(=O)C[C@@H]1C[C@@]2(C(=O)OC)CCCCC=C2N(Cc2ccco2)C1=O ?
CHO-K1 Ca PAM: 11; CHO-K1 Ca antag: -14; CHO-K1 Ca ag: 0

Results for CC(=O)Nc1cccc(-c2nc3ccccc3s2)c1 ?
CHRM1 agonist: -5; CHO-K1 Ca PAM: 3; M1 antag: 6; CHO-K1 Ca antag: 14; CHO-K1 Ca ag: 21*; CHRM1 PAM: -2

Results for Cc1onc(-c2ccccc2Cl)c1C(O)c1ccc(F)cc1 (stereo not drawn) ?
CHRM1 agonist: -7; CHO-K1 Ca PAM: 5; M1 antag: -6; CHO-K1 Ca antag: -18; CHO-K1 Ca ag: 1; CHRM1 PAM: 1

How did S=c1[nH]nc(-c2ccncc2)n1/N=C/C=C/c1ccco1 do in these assays?
CHRM1 agonist: -4; CHO-K1 Ca PAM: 14; M1 antag: 4; CHO-K1 Ca antag: 3; CHO-K1 Ca ag: 0; CHRM1 PAM: 5

What do the screens show for `c1ccc(CNc2nc(NCCc3ccncc3)c3sccc3n2)cc1`?
CHRM1 agonist: 99*; CHO-K1 Ca PAM: -14; M1 antag: 91*; CHO-K1 Ca antag: 99*; CHO-K1 Ca ag: 93*; CHRM1 PAM: -31

What do the screens show for `Cc1ccc2c(c1)C(=O)C(=O)N2CCCOc1ccccc1C`?
CHRM1 agonist: 0; CHO-K1 Ca PAM: 21; M1 antag: -8; CHO-K1 Ca antag: -19; CHO-K1 Ca ag: 3; CHRM1 PAM: 10

Results for CCCCCOc1ccc2oc(=O)c3c(c2c1)CCCN3C(=O)CN1CCCC(C(=O)OCC)C1 (stereo not drawn) ?
CHRM1 agonist: -4; CHO-K1 Ca PAM: 5; M1 antag: 35*; CHO-K1 Ca antag: 7; CHO-K1 Ca ag: 0; CHRM1 PAM: -19

How did CN(c1cccc(F)c1)c1cc2c(c3c1ccn3C)C1CCC2O1 (stereo not drawn) do in these assays?
CHRM1 agonist: -4; CHO-K1 Ca PAM: 0; M1 antag: -2; CHO-K1 Ca antag: 11; CHO-K1 Ca ag: 0; CHRM1 PAM: -2

How did CO/N=C/c1ccc(N2CCN(C(=O)c3ccc(Cl)cc3Cl)CC2)c([N+](=O)[O-])c1 do in these assays?
CHRM1 agonist: 10; CHO-K1 Ca PAM: 3; M1 antag: 24*; CHO-K1 Ca antag: 22; CHO-K1 Ca ag: 12; CHRM1 PAM: -9

How did CCc1noc(C)c1C(=O)NCCN1C(=O)S/C(=C\c2ccccc2F)C1=O do in these assays?
CHRM1 agonist: 3; CHO-K1 Ca PAM: -16; M1 antag: 17; CHO-K1 Ca antag: 4; CHO-K1 Ca ag: 12; CHRM1 PAM: -18

What do the screens show for `O=C(Nc1ccc(Nc2ccccc2)cc1)Nc1ccccc1Cl`?
CHRM1 agonist: -4; CHO-K1 Ca PAM: 3; M1 antag: -3; CHO-K1 Ca antag: -11; CHO-K1 Ca ag: 0; CHRM1 PAM: 0

How did Cc1cc(OCC(=O)OCC(=O)N2CCCc3ccccc32)ccc1Cl do in these assays?
CHRM1 agonist: -6; CHO-K1 Ca PAM: 21; M1 antag: -3; CHO-K1 Ca antag: -13; CHO-K1 Ca ag: 4; CHRM1 PAM: 4

How did CCOC(=O)C1CCCN(C(=S)NC2CCCC2)C1 (stereo not drawn) do in these assays?
CHRM1 agonist: 51*; CHO-K1 Ca PAM: 19; M1 antag: 3; CHO-K1 Ca antag: -6; CHO-K1 Ca ag: 1; CHRM1 PAM: -19

Results for Cc1ccc([C@H]2N[C@]3(CCCN(Cc4ccc(Br)cc4)C3=O)[C@H]3C(=O)N(C)C(=O)[C@@H]23)cc1 ?
CHRM1 agonist: -3; CHO-K1 Ca PAM: -6; M1 antag: -7; CHO-K1 Ca antag: -7; CHO-K1 Ca ag: 0; CHRM1 PAM: 4

How did COC(=O)C(NC(=O)c1ccccc1C)(Nc1ncc(S(=O)(=O)c2ccc([N+](=O)[O-])cc2)s1)C(F)(F)F (stereo not drawn) do in these assays?
CHRM1 agonist: 17*; CHO-K1 Ca PAM: 16; M1 antag: 2; CHO-K1 Ca antag: 4; CHO-K1 Ca ag: 7; CHRM1 PAM: 4

How did COc1ccc(Cc2nnc(NC(=O)CSc3ccc(C)cc3)s2)cc1OC do in these assays?
CHRM1 agonist: 61*; CHO-K1 Ca PAM: 42*; M1 antag: -7; CHO-K1 Ca antag: -22; CHO-K1 Ca ag: 49*; CHRM1 PAM: 15

From PubChem BioAssay
